Where “and” joins values, the source holds several entries; their conditions need not be identical. Equal entries are not always repeated. Inconclusive results are not listed. More than one record can exist for a structure, and the calls need not agree. Calls of active or inactive are those of the source. The calls were made as follows: active = hit-call score of the fitted dose curve at least 0.9, where 1 is the maximum; inconclusive = response in the unintended direction; inactive = score below 0.9.

Experiment [1] deals with Cellular tumor antigen p53 (Homo sapiens) (UniProt P04637). Put plainly: TOX21_p53_BLA_p3_ratio: Tox21 HCT-116 p53 Agonism Beta-lactamase Assay, Ratio, Phase 3 (AID 2283596). A digest of the protocol: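 Cells were seeded at 4000/well, rested 5 h at 37C, then dosed with DMSO compound solutions (217-fold dilution) for 16 h. CCF4-AM substrate was loaded for 2 h at room temperature, and the 460/530 nm emission ratio was fitted for gain of signal versus DMSO.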
Chain of Cellular tumor antigen p53 (Homo sapiens) (P04637 whole entry, looked up): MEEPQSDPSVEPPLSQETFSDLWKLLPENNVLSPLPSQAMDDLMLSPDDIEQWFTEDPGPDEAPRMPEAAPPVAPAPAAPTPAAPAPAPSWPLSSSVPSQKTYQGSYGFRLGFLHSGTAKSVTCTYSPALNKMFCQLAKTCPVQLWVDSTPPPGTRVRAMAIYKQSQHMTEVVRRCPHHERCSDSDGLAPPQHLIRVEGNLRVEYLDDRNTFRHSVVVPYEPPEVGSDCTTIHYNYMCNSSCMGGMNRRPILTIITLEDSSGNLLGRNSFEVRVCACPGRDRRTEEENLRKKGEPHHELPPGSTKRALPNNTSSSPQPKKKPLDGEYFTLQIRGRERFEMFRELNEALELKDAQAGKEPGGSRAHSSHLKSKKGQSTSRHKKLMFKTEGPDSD

Experiment [2] in a line: TOX21_p53_BLA_p4_viability: Viability Assessment in the Tox21 HCT-116 p53 Agonism Beta-lactamase Assay, Phase 4 (AID 2283597).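 Also: hits lower the luminescence signal meaning cytotoxicity.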 The method in brief:
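Readout: ATP luminescence (CellTiter-Glo), measured 30 min after reagent addition at RT. The reagent followed a 2 h CCF4-AM incubation, and the cells had been exposed to compound for 16 h at 37C.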

The target of experiment [3] is Cellular tumor antigen p53 (Homo sapiens) (UniProt P04637). The experiment can be described thus: TOX21_p53_BLA_p5_ratio: Tox21 HCT-116 p53 Agonism Beta-lactamase Assay, Ratio, Phase 5 (AID 2283599). A digest of the protocol: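 Beta-lactamase reporter ratio (blue 460 nm over green 530 nm, 405 nm excitation) after 2 h CCF4-AM loading, in HCT-116 cells exposed 16 h at 37 C to compounds pinned at 217-fold dilution. Increases relative to DMSO baseline scored.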

The target is the same in experiment [4]. Put plainly: TOX21_p53_BLA_p4_ratio: Tox21 HCT-116 p53 Agonism Beta-lactamase Assay, Ratio, Phase 4 (AID 2283601). The method in brief:
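Signal is the blue/green (460nm/530nm) ratio of cleaved versus uncleaved CCF4-AM substrate, read after 2 h substrate loading. Cells were HCT116 carrying the p53-responsive beta-lactamase reporter, dosed 16 h at 37C, 5% CO2; CellTiter-Glo measured in parallel.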

The nature of experiment [5]: Tanguay_ZF_120hpf_MORT_legacy: (Legacy) Oregon State University Tanguay Lab 120 Hour Post-fertilization zebrafish Assay for Mortality (AID 2283633).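 As to AC50: fitted as increase in binary mortality versus DMSO negative control.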 A digest of the protocol: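 5D WT zebrafish, chorion removed 4 hpf; 1 embryo/well from 6 hpf; static exposure to 120 hpf, 28C, dark, sealed. Final DMSO 0.64%. Readout: binary mortality, brightfield, 24 + 120 hpf; DMSO as negative control.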

Experiment [6] in a line: Tanguay_ZF_120hpf_YSE_legacy: (Legacy) Oregon State University Tanguay Lab 120 Hour Post-fertilization zebrafish Assay for Yolk Sac Edema (AID 2283634).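 As to AC50: actives raise the incidence of yolk sac edema above the DMSO baseline.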 A digest of the protocol:
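Dechorionate (pronase, 4 hpf) → place one 6 hpf embryo per well → static compound exposure, sealed and foil-covered, 28C, to 120 hpf → record yolk sac edema as present or absent. Final DMSO 0.64%.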

A short description of experiment [7]: Tanguay_ZF_120hpf_AXIS_legacy: (Legacy) Oregon State University Tanguay Lab 120 Hour Post-fertilization zebrafish Assay for Body Axis Malformation (AID 2283635).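 As to AC50: potency for an increased fraction of larvae scored with body axis malformation.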 The method in brief: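 Chorion is removed with pronase at 4 hpf, then single 6 hpf embryos are dosed (final DMSO 0.64%) and held statically at 28C in sealed, foil-covered plates. At 120 hpf body axis malformation is recorded as present or absent.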

A short description of experiment [8]: Tanguay_ZF_120hpf_EYE_legacy: (Legacy) Oregon State University Tanguay Lab 120 Hour Post-fertilization zebrafish Assay for Eye Malformation (AID 2283636).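 Also: binary presence or absence of eye malformation scored by brightfield in 120 hpf larvae.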 A digest of the protocol:
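Binary brightfield scoring of eye defects at 120 hpf after static exposure from 6 hpf of single pronase-dechorionated wild-type embryos (28C, 0.64% DMSO). Non-mortality endpoints omitted where embryos died; fit vs DMSO.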

The nature of experiment [9]: TOX21_p53_BLA_p5_viability: Viability Assessment in the Tox21 HCT-116 p53 Agonism Beta-lactamase Assay, Phase 5 (AID 2283600). The method in brief:
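Workflow: seed 4000 cells per well, wait 5 h, add compounds (DMSO, 217-fold dilution), incubate 16 h, load CCF4-AM 2 h, add CellTiter-Glo, read luminescence after 30 min.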

Experiment [10] in a line: Tanguay_ZF_120hpf_SNOU_legacy: (Legacy) Oregon State University Tanguay Lab 120 Hour Post-fertilization zebrafish Assay for Snout Malformation (AID 2283637). The method in brief:
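Binary snout-malformation call at 120 hpf in wild-type 5D embryos, chorion removed by pronase, under static exposure from 6 hpf at 28C (0.64% DMSO). Embryos dying by 24 or 120 hpf excluded.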

With `C[C@]12C[C@H](O)[C@H]3[C@@H](CCC4=CC(=O)CC[C@@]43C)[C@@H]1CC[C@@H]2C(=O)CO`, the outcome in experiment [1], in experiment [2], in experiment [3], in experiment [4], in experiment [5] and in experiment [6] was inactive. Also, the result in experiment [7] and in experiment [8] was inactive.

On to `CSC(=O)c1cccc2nnsc12`, for which the result in experiment [1], in experiment [2], in experiment [3], in experiment [4], in experiment [5] and in experiment [6] was inactive. Moreover, the call in [7] and in [8] was inactive.

Broadly, the AC50 is the midpoint of the concentration-response curve, whichever way the signal moves. For the compound `N[C@@H](Cc1cc(I)c(Oc2ccc(O)c(I)c2)c(I)c1)C(=O)O`, the outcome in experiment [1], in experiment [2], in [3], in experiment [9], in [4] and in [6] was inactive. Further, the AC50 in experiment [3] was 36.8 µM (active); in experiment [4] it was 34.8 µM (active); in experiment [5], 0.233 µM (active); in [7], 0.000818 µM (active); in [8] it was 0.00251 µM (active).

Take `C#CCOC(=O)[C@@H](C)Oc1ccc(Oc2ncc(Cl)cc2F)cc1`: the result in experiment [1], in experiment [2], in [3], in experiment [9], in [4] and in experiment [5] was inactive. The compound was called inactive in experiment [6], in experiment [7] and in experiment [8].

With `C[C@]12CC[C@@H]3c4ccc(O)cc4C[C@@H](CCCCCCCCCS(=O)CCCC(F)(F)C(F)(F)F)[C@H]3[C@@H]1CC[C@@H]2O` (stereo partly specified), the result in experiment [1], in experiment [2], in [3], in experiment [9], in experiment [4] and in experiment [5] was inactive. Moreover, the compound was called inactive in experiment [6], in [7] and in experiment [8].

In the case of `O=C(c1ccc(O)cc1O)c1ccc(O)cc1O`, the AC50 in [1] is 73.8 µM (active) and 73.3 µM (active); in [3] it was 76.4 µM (active) and 74.5 µM (active). In addition, the outcome in experiment [4], in [5], in experiment [6], in [7], in experiment [8] and in experiment [10] was inactive.

For the compound `COC(=O)CSc1cc(N=c2sc(=O)n3n2CCCC3)c(F)cc1Cl`, the outcome in experiment [2], in experiment [9], in experiment [5], in experiment [6] and in experiment [8] was inactive.

In the case of `CCC(C)OC(=O)N1CCCCC1CCO` (stereo unspecified), the outcome in [2], in experiment [9], in [4], in [5], in [6] and in experiment [8] was inactive.

Regarding `CCCN(CCC)C(=O)SCC`, the outcome in [1], in experiment [2], in experiment [9], in experiment [4], in [5] and in experiment [6] was inactive. For the same compound, the compound was called inactive in [7].

Consider `CCCOC(=O)NCCCN(C)C`, for which the outcome in [1], in experiment [3], in experiment [9], in experiment [4], in [5] and in experiment [6] was inactive. In addition, the compound was classed as inactive in experiment [7] and in experiment [8].

With `C=CCOC(Cn1ccnc1)c1ccc(Cl)cc1Cl` (stereo unspecified), the AC50 in [5] is 13.8 µM (active); in experiment [6], 1.46 µM (active). The compound was called inactive in [7] and in [8].

Turning to `CCCCC(CC)CN1C(=O)C2C3C=CC(C3)C2C1=O` (stereo unspecified), the AC50 in experiment [2] was 73.3 µM (active). In addition, the outcome in experiment [3], in experiment [9], in experiment [4], in experiment [5], in experiment [6] and in experiment [7] was inactive. Further, the compound was classed as inactive in experiment [8].

With `O=C(c1ccccc1)C1CCCCC1`, the outcome in experiment [5], in [6], in experiment [7] and in experiment [8] was inactive.

Turning to `c1ccc(Nc2ccccc2)cc1`, the outcome in experiment [2], in experiment [3], in experiment [9], in [4] and in experiment [7] was inactive. For the same compound, the figures for the AC50 in experiment [5] and in experiment [6] were 26.2 µM (active) and 12.2 µM (active), respectively.

With `S=C([S-])NCCNC(=S)[S-].[Mn+2]`, the compound was called inactive in [5], in experiment [6] and in [8].

With `COC(=O)c1ccc(I)cc1S(=O)(=O)NC(=O)Nc1nc(C)nc(OC)n1`, the result in experiment [2], in [3], in experiment [9], in experiment [4], in experiment [5] and in experiment [6] was inactive. For the same compound, the compound was classed as inactive in experiment [7].

On to `COc1c(Cl)ccc(Cl)c1C(=O)O`, for which the compound was classed as inactive in [5], in experiment [6], in [7] and in experiment [8].

Take `COC(=O)c1ccccc1C(=O)O`: the result in experiment [1], in experiment [2], in [9], in experiment [5], in experiment [6] and in [7] was inactive.

Turning to `CCCCOC(=O)[C@@H](C)Oc1ccc(Oc2ccc(C(F)(F)F)cn2)cc1`, the result in experiment [1], in [9], in experiment [4], in experiment [5], in [6] and in [7] was inactive. Besides, the compound was called inactive in experiment [8].

Regarding `CCOC(=O)C(C)Oc1ccc(Oc2nc3ccc(Cl)cc3o2)cc1` (stereo unspecified), the result in experiment [3], in experiment [9], in experiment [5], in experiment [6], in experiment [7] and in [8] was inactive.

For the compound `CCNc1nc(N)nc(Cl)n1`, the result in experiment [1], in [3], in [9], in [4], in [5] and in [6] was inactive. Besides, the compound was called inactive in [7] and in experiment [8].

`c1ccc2[nH]c(-c3cscn3)nc2c1`: the call in experiment [5], in experiment [6], in [7] and in experiment [8] was inactive.

Take `N#CSCSc1nc2ccccc2s1`: in experiment [5], the AC50 is 0.539 µM (active). The call in experiment [6], in [7] and in experiment [8] was inactive.

For the compound `CCN(CC)C(=O)c1cccc(C)c1`, the compound was called inactive in experiment [5], in [6], in [7], in experiment [8] and in experiment [10].

Turning to `CCCCCOC(=O)COc1cc(N2C(=O)C3=C(CCCC3)C2=O)c(F)cc1Cl`, the result in experiment [5], in experiment [6], in experiment [7] and in experiment [8] was inactive.

With `CC(C)(C)[C@@H](O)[C@@H](Cc1ccc(Cl)cc1)n1cncn1`, the outcome in [1], in experiment [2], in experiment [9], in [4], in [5] and in [8] was inactive. Moreover, the figures for the AC50 in experiment [6] and in [7] were 36.1 µM (active) and 40.9 µM (active), respectively.

As to `COCCO`, the outcome in experiment [1], in experiment [3], in [9], in experiment [5], in experiment [7] and in [8] was inactive.

On to `S=C(S)NCCNC(=S)S.[Mn+2].[S-]C([S-])=NCCN=C([S-])[S-].[Zn+2]`, for which the compound was called inactive in experiment [5], in experiment [6], in experiment [7] and in experiment [8].

For the compound `CC1(C)C(C=C(Cl)Cl)C1C(=O)OCc1cccc(Oc2ccccc2)c1` (stereo unspecified), the outcome in [1], in [2], in [9], in experiment [4], in [5] and in experiment [6] was inactive. Besides, the call in [7] and in [8] was inactive.

For the compound `CCCCOCCOCCOCc1cc2c(cc1CCC)OCO2`, the figures for the AC50 in experiment [5], in experiment [6] and in experiment [7] were 5.13 µM (active), 28.3 µM (active) and 25.5 µM (active), respectively. In addition, the compound was called inactive in [8].

`CCOC(=O)C(C)Oc1ccc(Oc2cnc3cc(Cl)ccc3n2)cc1` (stereo unspecified): the result in experiment [5], in [6], in experiment [7], in experiment [8] and in [10] was inactive.

On to `CCOC(=O)COc1cc(-n2ncc(C(F)(F)F)c(C)c2=O)c(F)cc1Cl`, for which the outcome in experiment [2], in experiment [4], in experiment [5], in experiment [6], in experiment [7] and in experiment [8] was inactive.

The values are drawn from PubChem BioAssay (EPA / NIEHS).
